AMA1-RON2 inh = AMA1-RON2 (P. falciparum) interaction inhibition; AlphaScreen AMA1-biotinylated RON2 peptide binding; Potency, µM (top dose mostly 58.2 µM), usual class: inhibitors; actives 0.2% (n = 360,000); AID 720542; further: nearly all actives have a fitted effect of over 45% in size
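AMA1 (3D7) with his tag at 25 nM final met compounds first, then biotinylated RON2 peptide at 25 nM; detection used donor plus acceptor beads, 10 µg/mL apiece, read by AlphaScreen after 30 min at room temperature.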
SARS PLP yeast = blocks SARS-CoV papain-like protease in a yeast assay; AID 485353; Potency, µM (highest dose often 32.9 µM), usual class: activators; actives 0.19% (n = 330,000); S. cerevisiae expressing SARS-CoV PLpro, growth rescue; calls by dose curve; further: nearly all actives have a fitted effect of over 55% in size
Shiga toxin inh = inhibitors of Shiga toxin in Vero cells | Vero cells, Shiga toxin protein synthesis inhibition reporter | inhibition, % at 38.7 µM | actives 9.2% (n = 290,000) | AID 2315; in the data active means inhibition mostly above about 28%, no sharp cut-off; inactive means mostly below about 43%
Pf growth 96h = inhibits malaria parasite growth, 96 h; P. falciparum luciferase reporter growth, 96 h; Potency, µM (series often up to 28.7 µM), usual class: inhibitors; actives 6.9% (n = 320,000)
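P. falciparum expressing integrated firefly luciferase grown in erythrocytes (2% hematocrit, 0.05% parasitemia final) with compounds for 96 hours at 37 C, 5% CO2. Growth inhibition read as loss of luminescence after adding luciferase detection reagent.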
CHX counter = counter-screen hit for Shiga toxin inhibitors, cycloheximide. cell reporter, cycloheximide protein synthesis inhibition counterscreen. max response, %. actives 12% (n = 300,000); in the data active means max response mostly above about 13%, no sharp cut-off; inactive means mostly below about 14%; further: read at 38.3 µM for the half of the compounds with a filed dose
Pf growth 48h = P. falciparum growth inhibition at 48 hours (one generation); P. falciparum luciferase growth in erythrocytes, 48 h; actives 5.9% (n = 310,000); Potency, µM (series often up to 28.7 µM), actives largely listed as inhibitors
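Luminescence readout; reporter = integrated firefly luciferase in P. falciparum. RBC culture at 2% hematocrit, 0.1% parasitemia final, 37 C/5% CO2; decreased signal taken as growth inhibition.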
Of the large screens only hits and unclear results are named; the others gave an inactive call. A selection: hits, their analogues and other compounds. The true share with any hit is near 19%. Unless noted, the call rests on the fitted dose curve; in most records, active means well fitted curve in the direction sought with a large enough effect; inconclusive means small, poorly fitted or top-dose-only effect, or another doubt; inactive means no such curve, though single readings can be large; an effect the other way counts as inactive or inconclusive.

CC(=O)c1ccc(NS(=O)(=O)c2ccc(N)cc2)cc1	Shiga toxin inh 50, CHX counter 28
CC(C)Oc1ccc(OCCNC2CCCC2)cc1	Shiga toxin inh 73.7 (no result: Pf growth 96h)
C/C(=N/OC(=O)CC(C)C)c1cc(-c2ccc(Cl)cc2)no1	Shiga toxin inh 124.3
O=C(/C=C/c1ccco1)Nc1nc(-c2ccccn2)cs1	SARS PLP yeast inconclusive, Shiga toxin inh 53, Pf growth 96h inconclusive, CHX counter 49, Pf growth 48h inconclusive
Nc1nc(Cl)nc(N(c2ccccc2)c2ccccc2)n1	none
CCOC(=O)/C(C#N)=C/c1ccc(OC)c(OC)c1	none (no result: Pf growth 96h)
CC(=O)c1ccc(NC(=O)C(C)N2CCN(C/C=C/c3ccccc3)CC2)cc1 (centres undefined)	Pf growth 96h inconclusive, Pf growth 48h inconclusive
COc1ccc(-c2cn[nH]c2-c2ccc(OCc3ccccc3)cc2O)cc1OC	Pf growth 48h 8.28µM
Cc1ccc(N2CCN(CCCCN3C(=O)C4CCCN4C3=O)CC2)cc1 (centres undefined)	none
CC(=O)N=c1sc2cc(C)ccc2n1C	Shiga toxin inh 147.4, Pf growth 96h 9.28µM, CHX counter 28.5
O=C1C2C3CC(C(Br)C3Br)C2C(=O)N1c1nccs1 (centres undefined)	none (no result: SARS PLP yeast, Shiga toxin inh, Pf growth 96h, CHX counter, Pf growth 48h)
CC(C)Sc1nc2ccccc2n1CC(=O)O	none
O=C(O)CCN1CCN(S(=O)(=O)c2ccc3ccccc3c2)CC1	none
CC1CCCN(CCCNC(=O)c2ccc3c(c2)N(Cc2cccc(Cl)c2)C(=O)c2ccccc2S3=O)C1 (centres undefined)	none (no result: SARS PLP yeast, Shiga toxin inh, Pf growth 96h, CHX counter, Pf growth 48h)
O=C(N/N=C/c1ccccn1)NC12CC3CC(CC(C3)C1)C2	Shiga toxin inh 70.1, CHX counter 39.2
CC(=O)Nc1cccc(NC(=O)CS(=O)(=O)c2cn(CC(=O)N(C(C)C)C(C)C)c3ccccc23)c1	Pf growth 96h 12µM, Pf growth 48h inconclusive
C/C(CC(=O)NC1CCCC1)=N\NC(=O)c1ccc([N+](=O)[O-])c(Cl)c1	none
CCCCNC(=S)N(Cc1c(C)noc1C)c1ccccc1	Pf growth 48h inconclusive
COc1ccc(COCC(O)CN2CCN(S(=O)(=O)c3ccc(C(C)C)cc3)CC2)cc1 (centres undefined)	Pf growth 96h inconclusive, Pf growth 48h inconclusive (no result: Shiga toxin inh, CHX counter)
CCC(C)NC(=S)Nc1ccccc1 (centres undefined)	Pf growth 96h inconclusive, Pf growth 48h inconclusive
CCN(Cc1ccccc1)c1ccc(N=Nc2nn(C)c(C)c2[N+](=O)[O-])cc1	AMA1-RON2 inh 10µM, Pf growth 96h inconclusive, CHX counter 17.2, Pf growth 48h 1.65µM
COc1ccccc1NC(=O)c1ccc(-c2ccccc2F)o1	Shiga toxin inh 70, CHX counter 28
O=C(CSc1nnc(-c2ccc(F)cc2)o1)Nc1ccc(S(=O)(=O)N2CCCC2)cc1	CHX counter 20, Pf growth 48h inconclusive
CCCCn1c(NC(=O)c2ccccc2)c(C#N)c2nc3ccccc3nc21	Pf growth 48h 5.9µM (no result: Pf growth 96h)
Cc1ccc(Nc2nc(N3CCOCC3)nc(N3CCOCC3)n2)cc1C	Pf growth 96h inconclusive, Pf growth 48h inconclusive
Cc1ccc(C(=O)Nc2nc(=O)n(C(=O)c3ccccc3Cl)s2)cc1	Shiga toxin inh 49, CHX counter 31 (no result: Pf growth 48h)
CC1(C)NC(=O)N(CCC(=O)Nc2cc(C(F)(F)F)ccc2Cl)C1=O	none (no result: Shiga toxin inh, Pf growth 96h, CHX counter, Pf growth 48h)
O=C(Cc1ccc(-n2cccc2)cc1)N1CCN(c2ccccc2F)CC1	AMA1-RON2 inh inconclusive, Pf growth 96h 12µM
O=C(O)c1ccccc1Nc1ccc(CCc2ccc(Cl)c(Cl)c2)cc1	Shiga toxin inh 26.7, CHX counter 15.5 (no result: AMA1-RON2 inh, SARS PLP yeast, Pf growth 96h, Pf growth 48h)
CN(CC(=O)Nc1ccccc1C(=O)NC1CC1)Cc1ccco1	none (no result: Shiga toxin inh, CHX counter)
O=C(COC(=O)c1ccc(O)cc1)Nc1ncc(Cl)cc1Cl	none
COc1cc(OC)c2ccc(=O)oc2c1C(CC(=O)N1CCCCC1)c1ccc2c(c1)OCO2 (centres undefined)	none (no result: AMA1-RON2 inh, SARS PLP yeast, Pf growth 96h, Pf growth 48h)
Cc1ccc(C)c(NC(=O)CCc2c(C)nn(-c3ccc(N4CCCCC4)nn3)c2C)c1	Pf growth 96h inconclusive
CCSc1ccccc1C(=O)NC1CCCCC1	none
